SMARCA2 activ – SMARCA2 (BRM) function activators, primary screen, cell-based, luminescence, high throughput. MG213 cells, MMTV-luciferase reporter, dexamethasone, overnight. activation, % at 9.1 µM. actives 1% (n = 370,000); in the data active = activation above about 7.8%;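 note: 0% = vehicle wells and 100% = reference activator wells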
hgDAF12 agonist – H. glycines DAF-12 receptor agonists, primary screen, cell-based, luminescence, HEK293, GAL4 fusion, UAS-luciferase | activation, % at 6.8 µM | AID 687014, 2013 | actives 1.8% (n = 370,000) | Nuclear hormone receptor DAF-12 (Heterodera glycines), GAL4 fusion | HEK293 GAL4-hgDAF12 UAS-luciferase reporter, agonist luminescence; normalized to butyrate control;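 active = activation above a cutoff set at the mean of all screened compounds plus 3 SD, cut at about 10% in these data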;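 note: 0% = DMSO wells and 100% = sodium butyrate wells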
DAX1 inh-1 – DAX1 (NR0B1) inhibitors on StAR promoter, primary screen, cell-based, luminescence, SF-1 (NR5A1), full-length DAX-1. HEK293T StAR-luciferase reporter, SF-1/DAX-1 repression relief. inhibition, % at 6.8 µM. actives 1.1% (n = 370,000). AID 652010, 2013;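 active = inhibition above the mean over all tested compounds plus 3 SD, cut at about 3.6% in these data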;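 note: 0% = DAX-1 cells with DMSO and 100% = cells lacking DAX-1 with DMSO; higher inhibition means more luminescence from relief of DAX-1 repression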
ssDAF-12 act – S. stercoralis DAF-12 nuclear receptor activators, primary screen, cell-based, luminescence, HEK293, GRIP1 co-expression, lit1-tk-luc; AID 652126, 2013; Nuclear hormone receptor DAF-12 (Strongyloides stercoralis); actives 1% (n = 370,000); HEK293 ssDAF-12/GRIP1 lit1-tk-luc reporter; % of 3 µM dafachronic acid response; activation, % at 6.8 µM;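 active = activation above the mean over all tested compounds plus 3 SD, cut at about 0.9% in these data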;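 note: 0% = DMSO-only wells and 100% = 3 µM delta7-dafachronic acid wells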
hcDAF-12 act – H. contortus DAF-12 nuclear receptor activators, primary screen, cell-based, luminescence, HEK293, lit1-tk-luc reporter; HEK293 hcDAF-12 lit1-tk-luc reporter; 0% DMSO, 100% Δ7-dafachronic acid; activation, % at 6.8 µM; actives 1.4% (n = 370,000); AID 652067, 2013;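 active = activation above the mean of all tested compounds plus 3 SD, cut at about 5.5% in these data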;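 note: 100% = response to 3 µM Δ7-dafachronic acid high control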
DAX1 inh-2 – DAX1 (NR0B1) inhibitors, primary screen, cell-based, HEK293, Gal4-DAX1, luciferase luminescence | HEK293 Gal4-DAX1 luciferase reporter | inhibition, % at 6.75 µM | Nuclear receptor subfamily 0 group B member 1 (Homo sapiens), P51843 | AID 504766, 2011 | actives 0.99% (n = 340,000);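 active = inhibition above the mean over all tested compounds plus 3 SD, cut at about 4.2% in these data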;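 note: 0% = DAX1-transfected cells with DMSO and 100% = empty-vector control cells with DMSO; inhibition shows as a rise in luminescence from relieved DAX1 repression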
Target sequence (P51843 207-470 limits assumed): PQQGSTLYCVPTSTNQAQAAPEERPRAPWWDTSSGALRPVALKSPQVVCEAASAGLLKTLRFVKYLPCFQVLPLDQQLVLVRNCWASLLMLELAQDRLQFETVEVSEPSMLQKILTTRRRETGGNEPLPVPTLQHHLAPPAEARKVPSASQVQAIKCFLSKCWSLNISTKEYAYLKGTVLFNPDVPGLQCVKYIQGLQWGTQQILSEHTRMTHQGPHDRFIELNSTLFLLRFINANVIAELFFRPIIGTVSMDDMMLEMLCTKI
LXRb hcDAF ctr – LXR agonists, Gal4 luciferase reporter, confirmation, counter-screen for hcDAF-12 agonist project, cell-based, luminescence, HEK293, H. contortus campaign; activation, % at 6.8 µM; 3,400 tested, under 10 active; HEK293 Gal4-LXR tk-luc reporter, 24 h; normalized: DMSO 0%, positive control 100%; AID 743027, 2013; shares compounds with hcDAF-12 act;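 active = mean percent activation of the reporter above a cutoff set as the average over tested compounds plus their standard deviation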
Target sequence (P55055 whole entry, looked up, the tested form may be a part): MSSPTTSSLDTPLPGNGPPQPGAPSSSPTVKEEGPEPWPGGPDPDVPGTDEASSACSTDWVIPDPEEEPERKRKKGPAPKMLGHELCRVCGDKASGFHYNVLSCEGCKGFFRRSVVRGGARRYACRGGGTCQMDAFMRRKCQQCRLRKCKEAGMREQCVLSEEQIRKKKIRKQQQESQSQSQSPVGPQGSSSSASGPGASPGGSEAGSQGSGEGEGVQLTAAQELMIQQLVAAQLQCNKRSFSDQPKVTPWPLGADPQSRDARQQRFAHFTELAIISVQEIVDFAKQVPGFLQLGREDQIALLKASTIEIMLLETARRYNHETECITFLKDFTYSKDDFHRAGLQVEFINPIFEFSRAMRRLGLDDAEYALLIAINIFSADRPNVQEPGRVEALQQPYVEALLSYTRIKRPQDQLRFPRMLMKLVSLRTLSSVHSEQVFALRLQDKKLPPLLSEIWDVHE
hcDAF12 conf – H. contortus DAF-12 receptor agonists, confirmation, cell-based, luminescence, HEK293, lit1-tk-luc, triplicate | activation, % at 6.8 µM | shares compounds with hcDAF-12 act | actives 61% (n = 3,400) | HEK293 hcDAF-12 lit1-tk-luc reporter; % of Δ7-dafachronic acid response;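 active = mean activation across triplicate tests above the threshold derived from the earlier primary screen, cut at about 5.5% in these data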;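 note: 0% = DMSO only wells and 100% = 3 µM Δ7-dafachronic acid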
Active calls of the source: *; nt = no result shown. A selection: hits, their analogues and other compounds. The true share with any hit is near 4.8%.

SMILES | SMARCA2 activ | hgDAF12 agonist | DAX1 inh-1 | ssDAF-12 act | hcDAF-12 act | DAX1 inh-2 | LXRb hcDAF ctr | hcDAF12 conf
c1coc(-c2cnc3ccccc3n2)c1 | 3.3 | 7.7 | 3.0 | 0.3 | 7.8* | 4.4* | 1.1 | 5.7*
Cc1cccc(-n2c(SCC(=O)N(C)C3CCS(=O)(=O)C3)nc3ccccc3c2=O)c1C (stereo not given) | -0.3 | -3.7 | -2.5 | -1.2 | -0.5 | -1.1 | nt | nt
Nc1ccc2nc(-c3ccccc3)cnc2c1 | 7.4 | 6.9 | 1.3 | 0.5 | 4.6 | 3.3 | nt | nt
Oc1[nH]c2ccccc2c1N=Nc1cccc(Cl)c1 | 1.5 | 9.0 | 0.9 | 1.2* | 8.9* | 0.6 | 1.0 | 13.3*
Cc1cc(C(=O)O[C@@H]2CCC[C@@]3(C(=O)N(Cc4ccccc4)c4ccccc43)[C@H]2NC(=O)CCc2ccccc2)no1 | -0.3 | -1.3 | -0.2 | -1.6 | -1.5 | nt | nt | nt
COc1cccc(CN(C)C(=O)c2cccc(OCc3ccccc3)c2)c1 | -3.6 | 0.3 | 0.1 | -0.8 | -0.9 | 3.2 | nt | nt
O[C@@H](CNC[C@H](O)c1ccccc1)c1ccccc1 | -4.5 | 0.3 | -0.1 | -0.6 | -0.2 | -1.0 | nt | nt
CN=c1scc(C)n1/N=C/c1ccc(O)cc1O | 3.7 | 6.3 | 3.6* | 0.7 | 7.6* | -2.5 | 1.9 | 6.6*
CC(C)C#Cc1ccc2c(c1)O[C@@H](CN(C)S(=O)(=O)c1cn(C)cn1)[C@@H](C)CN([C@H](C)CO)S2(=O)=O | -0.8 | 7.4 | -1.0 | -1.3 | -1.7 | 0.5 | nt | nt
CC(=O)Nc1ccc(-c2cc(NC(C)=O)n(-c3ccccc3)n2)cc1 | 1.0 | 1.7 | -0.5 | -0.9 | -1.3 | -0.2 | nt | nt
O=C(CSCC(=O)N1CCCCC1)Nc1nc(-c2cccs2)cs1 | -1.6 | 6.0 | -0.2 | 0.3 | 9.1* | 1.1 | 0.2 | 6.0*
C/C(=N\NC(=O)NC1CCCCC1)c1ccco1 | 2.2 | -3.0 | 2.3 | -1.4 | -2.0 | 1.3 | nt | nt
Cc1nn(-c2ccc(Cl)cc2)c(=O)c2ccccc12 | 5.8 | 9.4 | 2.7 | 1.1* | 7.2* | 1.7 | 0.6 | 9.9*
CCOC(=O)c1cn[nH]c1NC(=S)Nc1ccc(OC)cc1 | -1.2 | 9.4 | 1.6 | 0.3 | 8.0* | -2.0 | 1.5 | 9.3*
Cc1onc(-c2ccc(Cl)cc2)c1-c1ccnc(SCC(=O)Nc2cc(Cl)cc(Cl)c2)n1 | -2.4 | -2.6 | -0.4 | -1.4 | -1.1 | 0.1 | nt | nt
COc1cc2cc(C(c3nnnn3C(C)(C)C)N3CCc4ccccc43)c(=O)[nH]c2cc1OC (stereo not given) | -4.2 | -0.8 | -0.3 | -0.5 | 7.3* | -0.3 | -0.5 | -0.2
Cc1nc(SCC(=O)Nc2ccc(OCc3ccccc3)cc2)n[nH]1 | 2.2 | 1.8 | 0.6 | -1.4 | -0.6 | 0.8 | nt | nt
CC(=O)c1c(C)nc(-c2ccc(Cl)cc2)nc1N=CN(C)C | 7.1 | 6.9 | 2.8 | 1.0* | 8.6* | 3.6 | 0.7 | 8.6*
OCCCNc1ncnc2c1cnn2-c1ccc(Cl)cc1 | 7.2 | 9.2 | 1.7 | 0.1 | 7.4* | -0.1 | 1.0 | 3.8
CCCCCCCCN1CCS(=O)(=O)N(Cc2ccc(C)cc2)C(C(=O)OC)C1 (stereo not given) | -2.1 | 0.2 | -0.3 | -0.8 | -0.9 | nt | nt | nt
Cc1cc(N2CCOCC2)n2ncc(-c3ccccc3)c2n1 | -1.1 | 3.2 | 1.0 | -0.5 | 9.4* | -2.2 | 1.7 | 15.8*
O=C(COc1cc(F)ccc1[N+](=O)[O-])Nc1cc(S(=O)(=O)N2CCCC2)ccc1Cl | -1.8 | -0.8 | 1.1 | -0.6 | -0.3 | -1.2 | nt | nt
Cc1cc(F)ccc1-c1cc(C(=O)NC(C)C)[nH]n1 | -0.1 | 4.3 | 0.6 | -0.7 | 1.4 | nt | nt | nt
Cc1ccc(-c2cc(-c3ccccc3)no2)cc1 | 6.9 | 13.6* | 3.7* | 1.8* | 13.6* | 1.7 | 2.2 | 14.5*
CCOC(=O)c1nc2ccccc2s1 | 6.8 | 5.1 | 1.5 | 1.4* | 8.8* | 2.5 | 0.3 | 9.3*
SMILES | SMARCA2 activ | hgDAF12 agonist | DAX1 inh-1 | ssDAF-12 act | hcDAF-12 act | DAX1 inh-2 | LXRb hcDAF ctr | hcDAF12 conf
COc1ccc(OC)c(-c2nc(C(=O)NC3CCN(Cc4ccccc4)CC3)cc3c2[nH]c2ccccc23)c1 | -1.4 | -1.3 | 1.5 | -1.6 | -0.8 | 0.6 | nt | nt
CN(CC(=O)Nc1cccc(F)c1)C(=O)c1cc(=O)[nH]c2ccccc12 | -1.3 | -0.5 | -0.3 | -1.5 | -0.4 | 0.4 | nt | nt
O=C(O)CCc1ccc(-c2cccs2)n1NC(=O)c1ccc(O)cc1 | -2.6 | 1.7 | 0.2 | -1.0 | 0.3 | -1.5 | nt | nt
Cc1cc(-c2ccccc2)n2ncc(-c3ccccc3)c2n1 | -0.8 | 7.7 | 3.9* | 0.2 | 10.8* | 0.2 | 1.8 | 20.3*
Cc1ccc(S(=O)(=O)NC(=O)NCCCN2CCOCC2)cc1 | -1.1 | -0.2 | -0.4 | -0.4 | 7.6* | 3.4 | -0.4 | 0.6
CCOC(=O)c1c(C)oc2c1c(C(c1ccccc1)N1CCOCC1)c(O)c1ccccc12 (stereo not given) | 4.4 | 12.9* | 4.0* | 1.0* | 10.8* | 4.2* | 0.6 | 7.3*
CCOc1ccccc1OC(C)C(=O)Nc1ccc(S(=O)(=O)N2CCCC2)cc1 (stereo not given) | -2.1 | 1.1 | -1.6 | -0.9 | -1.3 | -0.5 | nt | nt
c1ccc(-c2ccc(-c3ccccn3)nn2)nc1 | 2.9 | 6.7 | 3.4 | -0.5 | 6.9* | nt | 1.2 | 8.7*
Nc1cccc(-c2nc3ccccc3[nH]2)c1 | 4.0 | 7.7 | 2.3 | -1.2 | 8.0* | 1.4 | 0.3 | 5.3
O/C(=C\c1ccc2ccccc2n1)c1ccncc1 | 5.9 | 11.8* | 3.6 | 1.2* | 8.6* | 2.3 | 1.4 | 11.9*
Cc1ccc(-n2c(=O)c3ccccc3n(CC(=O)NCc3ccco3)c2=O)cc1 | -0.7 | 0.6 | -0.4 | -0.2 | -0.6 | -1.6 | nt | nt
Cc1onc(-c2c(F)cccc2Cl)c1C(=O)OCC(=O)N(C)c1ccccc1 | -3.1 | -2.0 | -1.5 | -0.7 | -1.0 | 0.6 | nt | nt
CCn1c(/C=C/c2c(C)[nH]c3ccccc23)nc2ccccc2c1=O | -0.5 | 5.0 | 0.3 | 0.9* | 10.0* | 0.2 | 0.0 | 3.7
S=C(NCCN1CCOCC1)Nc1ccc(Br)cc1 | -1.4 | -1.2 | -0.1 | 0.2 | 6.9* | -0.8 | -0.3 | 0.9
